High-throughput results deposited in PubChem BioAssay by National Center for Advancing Translational Sciences (NCATS).
CCT modulator = High-Throughput Screening for Modulators of Cytosolic Chaperonin Activity; purified chaperonin ATPase assay, HTRF ADP detection, 30 min; activity change, % (concentration not given with the values), hits read low; actives 0.3% (n = 360,000); AID 651819, 2012; in the data active = activity change below about -30%; note: % is set by controls: 0 for no effect and ±100 for the full control effect
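We incubate TRiC, 40 or 20 nM final, with library compounds at 76 uM and 10 uM ATP for 30 min at 37 °C. ADP formed is detected with Transcreener HTRF reagents after 30 min at room temperature.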
Anesthetic bind = qHTS Assay for Identification of Novel General Anesthetics; Ferritin light chain (Equus caballus), P02791; apoferritin/1-aminoanthracene competitive binding, fluorescence; Potency, µM (highest dose often 77.5 µM), for inactives: at the highest dose activity change, negative = displacement, most hits filed as inhibitors; actives 0.074% (n = 350,000); AID 485281, 2010; note: potency is the fitted concentration of half-maximal effect; % is set by controls: 0 for no effect and ±100 for the full control effect; nearly all actives have a fitted effect of over 20% in size
Target sequence (P02791 2-175 limits assumed): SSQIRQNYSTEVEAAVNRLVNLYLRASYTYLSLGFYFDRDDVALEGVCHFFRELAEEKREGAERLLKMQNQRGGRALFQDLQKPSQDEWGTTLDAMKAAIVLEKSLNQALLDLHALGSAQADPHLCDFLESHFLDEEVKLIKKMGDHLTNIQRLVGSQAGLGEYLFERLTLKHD
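Probe: 1-aminoanthracene (50% saturated, PBS). Protein: horse-spleen apoferritin, 10 uM. Incubation: 10 min, room temperature. Detection: 380 nm excitation, 535 nm emission. Analysis: normalized response, four-parameter Hill.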
Mito fusion act = qHTS Assay for Small Molecule Inhibitors of Mitochondrial Division or Activators of Mitochondrial Fusion. Potency, µM (titrated, usually from 46.1 µM), without a hit: at the highest dose growth rescue (activation), hits mostly activators. S. cerevisiae fusion-defective mutant growth rescue, CellTiterGlo 48 h. actives 0.23% (n = 320,000). AID 485298, 2010; note: potency is the fitted concentration of half-maximal effect; % of control where 0% means no effect; nearly all actives have a fitted effect of over 45% in size
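Temperature-sensitive fusion-defective S. cerevisiae (e.g. fzo1-1, mgm1-5) were grown with compound in YPEG medium (3% ethanol, 3% glycerol) for 48 hours at 37C. Growth rescue was measured as viability by CellTiterGlo luminescence after 10 minutes at ambient.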
Akt phos inh = HTS Assay for Inhibitors of Akt Phophorylation: Primary Screen | Neuro2A IGF-stimulated pAkt S473 HTRF, 20 min; stronger effect = lower value | activity change, % for hits at 50 µM | actives 0.32% (n = 360,000) | AID 651550, 2012; in the data active = activity change below about -80%; inconclusive = mostly about -51% to -80%; note: % is set by controls: 0 for no effect and ±100 for the full control effect
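Single-point screen (50 µM final compound) in Neuro2A cells stimulated 20 min with 6 nM IGF at 37 deg C. After lysis, Ser473-phosphorylated Akt read by HTRF (ex 330 nm, em 615/665 nm) as the 665/615 ratio.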
aSyn yeast inh = qHTS of alpha-syn Inhibitors; Yeast expressing alpha-synuclein, growth rescue, BacTiter-Glo, 24 h; AID 652106, 2013; actives 0.14% (n = 370,000); Potency, µM (highest dose often 46.1 µM), for the others: at the highest dose growth rescue (activation), hits mostly activators; note: potency is the fitted concentration of half-maximal effect; % of control where 0% means no effect; nearly all actives have a fitted effect of over 65% in size
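Rescue of yeast growth: cells expressing toxic alpha-synuclein, induced in galactose at OD600 0.02, incubated with compound 24 h at 30 C. ATP luminescence quantified growth; inhibitors of toxicity appear as activators.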
TDP43 rescue = qHTS of TDP-43 Inhibitors. Potency, µM (titrated, usually from 46.1 µM), without a hit: at the top dose growth rescue (activation), hits mostly activators. AID 652104, 2013. TDP-43 expressing yeast growth rescue, BacTiter-Glo, 24 h. actives 1.8% (n = 410,000); note: potency is the fitted concentration of half-maximal effect; % of control where 0% means no effect; nearly all actives have a fitted effect of over 50% in size
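Cell-based yeast growth screen: TDP-43 expression induced in galactose, inoculum OD600=0.02 after raffinose pregrowth to mid-log. Read-out BacTiter-Glo luminescence at 24 hr, 30 deg C; inhibition of toxicity seen as signal increase.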
The depositor's hits bear a star. Only some compounds are listed: those with a hit (about 2.5% of all), similar ones and a draw of the others. Unless noted, calls come from the whole dose curve; as a rule, active = well fitted curve in the direction sought with a large enough effect; inconclusive = small, poorly fitted or top-dose-only effect, or another doubt; inactive = no such curve, though single readings can be large; an effect the other way counts as inactive or inconclusive.

Screening CC(=O)c1cccc(NC(=O)CCc2c(C)nc3c(c(C)nn3-c3ccccc3)c2C)c1 returned Anesthetic bind -11% and TDP43 rescue 6.3µM*.
`CC(C)c1cccc(C2=CC(=O)C[C@H](c3ccc(F)cc3)C2)c1` gave CCT modulator -1, Mito fusion act 25%, Akt phos inh inactive, aSyn yeast inh -10% and TDP43 rescue 13%.
Screening NC(=S)Nc1ccc2c(c1)OCO2 returned CCT modulator 1, Anesthetic bind -4%, Mito fusion act -1%, Akt phos inh inactive, aSyn yeast inh 1% and TDP43 rescue 5%.
Screening Cc1ccccc1S(=O)(=O)Cc1ccc(C(=O)N2CCN(c3cccc(C)c3C)CC2)o1 returned CCT modulator -1, Anesthetic bind 6%, Mito fusion act 28%, Akt phos inh -111%*, aSyn yeast inh inconclusive and TDP43 rescue inconclusive.
`CN1CCN(NC(=O)c2ccc(Cl)c([N+](=O)[O-])c2)CC1` gave CCT modulator -1, Anesthetic bind 9%, Mito fusion act 1%, Akt phos inh -112%*, aSyn yeast inh 2% and TDP43 rescue 18%.
Screening CC(=O)c1sc(NC(=O)C(C)C)nc1C returned CCT modulator 3, Anesthetic bind -6%, Mito fusion act 1%, Akt phos inh inactive, aSyn yeast inh -2% and TDP43 rescue 8%.
O=C(Nc1ccccc1Br)C1CC(=O)N(c2ccc3c(c2)OCCO3)C1 (centres undefined) was read as CCT modulator -3, Mito fusion act -2%, Akt phos inh inactive, aSyn yeast inh -1% and TDP43 rescue inconclusive.
Cc1cccc(N2CC(C(=O)Nc3nccs3)CC2=O)c1C (centres undefined) was read as CCT modulator 0, Anesthetic bind 0%, Mito fusion act -2%, Akt phos inh inactive, aSyn yeast inh -4% and TDP43 rescue -19%.
`Cc1cc(Nc2cccc(Cl)c2)nc2ccc(NC(=O)c3ccc(F)cc3Cl)cc12` gave Anesthetic bind 220% and TDP43 rescue 20µM*.
CCOC(=O)/C=C/C(=O)OCC(=O)Nc1ccc(OC)c(Cl)c1 was read as CCT modulator 2, Anesthetic bind 6%, Mito fusion act -14%, Akt phos inh inactive, aSyn yeast inh 3% and TDP43 rescue 35µM*.
For Cc1cc(Nc2ccc(Cl)cc2)n(-c2ccccc2)n1 the results were CCT modulator -4, Anesthetic bind inconclusive, Mito fusion act 3%, Akt phos inh inactive, aSyn yeast inh 9% and TDP43 rescue 10µM*.
For CC1=C(C(=O)OCc2ccccc2)C(c2ccccc2Cl)NC(=O)N1CCCCCC(=O)O (centres undefined) the results were CCT modulator 0, Anesthetic bind 2%, Mito fusion act 1%, Akt phos inh inactive, aSyn yeast inh -3% and TDP43 rescue 35µM*.
Screening O=C(Nc1cccc(C(F)(F)F)c1)c1cc(-c2ccco2)on1 returned CCT modulator -1, Anesthetic bind -7%, Mito fusion act 7%, Akt phos inh inactive, aSyn yeast inh -2% and TDP43 rescue -2%.
`O=C(NCc1cccc(F)c1)C1CCN(c2nc3ccccc3nc2C(F)(F)F)CC1` gave Anesthetic bind -4% and TDP43 rescue 10%.
For Cc1nc(NC(=O)CCc2ccccc2)sc1C the results were CCT modulator -4, Anesthetic bind inconclusive, Mito fusion act -2%, Akt phos inh inactive, aSyn yeast inh 2% and TDP43 rescue 13µM*.
`CN(Cc1cnc2nc(N)nc(N)c2n1)c1ccc(C(=O)NC(CCC(=O)O)C(=O)O)cc1` (centres undefined) gave CCT modulator 0, Akt phos inh inactive, aSyn yeast inh 2% and TDP43 rescue 16µM*.
Screening COCCOC(=O)C1=C(C)NC2=C(C(=O)CC(C)(C)C2)C1c1cccnc1 (centres undefined) returned CCT modulator -1, Anesthetic bind 201%, Mito fusion act -2%, Akt phos inh -108%*, aSyn yeast inh 2% and TDP43 rescue 0%.
Screening COc1ccc2c(c1)C=C/C2=C\c1ccc(N(C)C)cc1 returned aSyn yeast inh -11%.
Screening CN(C)c1ccc(/C=C/c2ccnc3ccccc23)cc1O returned aSyn yeast inh -10%.
`CCN1CCCC1CNC(=O)C(=O)NCCc1ccc(OC)c(OC)c1` (centres undefined) gave CCT modulator -34*, Anesthetic bind -2%, Mito fusion act 20%, Akt phos inh inactive, aSyn yeast inh -1% and TDP43 rescue -2%.
`Cc1ccc(S(=O)(=O)CCC(=O)N2CCN(c3nc4c(C)c(Cl)ccc4s3)CC2)cc1` gave Anesthetic bind -16% and TDP43 rescue 10%.
CC1CCc2nc(NC(=O)Cc3cccs3)sc2C1 (centres undefined) was read as CCT modulator -11, Anesthetic bind -19%, Mito fusion act 20%, Akt phos inh inactive, aSyn yeast inh 16% and TDP43 rescue 28µM*.
Cc1nnc(SCCC(=O)Nc2nc(-c3ccccc3)ns2)s1 was read as CCT modulator 2, Anesthetic bind -17%, Mito fusion act 1% and TDP43 rescue inconclusive.
`CN(Cc1ccccc1)c1nc2c(c(=O)[nH]c(=O)n2C)n1CCOc1ccccc1` gave CCT modulator -3, Anesthetic bind -16%, Mito fusion act 6%, Akt phos inh -124%*, aSyn yeast inh 10% and TDP43 rescue -1%.
`CC(=O)Nc1ccc(-c2csc(Nc3ccc(Cl)cn3)n2)cc1` gave CCT modulator -7, Anesthetic bind -7%, Mito fusion act -29%, Akt phos inh inactive, aSyn yeast inh -17% and TDP43 rescue 9%.
For N#C/C(=C\c1ccc(-c2ccc(Cl)c(C(=O)O)c2)o1)c1nc2ccccc2[nH]1 the results were Anesthetic bind -1%, Mito fusion act -1% and TDP43 rescue 29%.
`O=C(O)c1cc2c(s1)-c1ccccc1OC2` gave CCT modulator -2, Anesthetic bind 35%, Mito fusion act 23%, Akt phos inh inactive, aSyn yeast inh -4% and TDP43 rescue 32µM*.
